Glioma ERSR ind = inducers of ER stress response in human glioma cells. U87-MG GRP78 promoter luciferase reporter, 16 h. Potency, µM, for inactives: top-dose activation, usual class: activators. 420,000 compounds, 0.02% hits. AID 602332; also: series mostly up to about 76 µM; % of control where 0% means no effect; nearly all actives have a fitted effect of over 35% in size
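Stably transfected U87-MG human glioma cells carrying a GRP78-based luminescent sensor were seeded at 1000 cells/well, pin-dosed with compounds and incubated 16 h. Luciferase reagent was then added, and end-point luminescence was read after 10 min at room temperature.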
PTHR1 agonist = agonists of human PTHR1 parathyroid hormone receptor | Q03431 | HEK293 GP2 PTHR1 cells, GloSensor cAMP luminescence, 1 h | Potency, µM (series often up to 115 µM), without a hit: top-dose activation, hits mostly activators | 410,000 compounds, 0.075% hits | AID 743266; also: nearly all actives have a fitted effect of over 55% in size
Target sequence (Q03431 whole entry, looked up): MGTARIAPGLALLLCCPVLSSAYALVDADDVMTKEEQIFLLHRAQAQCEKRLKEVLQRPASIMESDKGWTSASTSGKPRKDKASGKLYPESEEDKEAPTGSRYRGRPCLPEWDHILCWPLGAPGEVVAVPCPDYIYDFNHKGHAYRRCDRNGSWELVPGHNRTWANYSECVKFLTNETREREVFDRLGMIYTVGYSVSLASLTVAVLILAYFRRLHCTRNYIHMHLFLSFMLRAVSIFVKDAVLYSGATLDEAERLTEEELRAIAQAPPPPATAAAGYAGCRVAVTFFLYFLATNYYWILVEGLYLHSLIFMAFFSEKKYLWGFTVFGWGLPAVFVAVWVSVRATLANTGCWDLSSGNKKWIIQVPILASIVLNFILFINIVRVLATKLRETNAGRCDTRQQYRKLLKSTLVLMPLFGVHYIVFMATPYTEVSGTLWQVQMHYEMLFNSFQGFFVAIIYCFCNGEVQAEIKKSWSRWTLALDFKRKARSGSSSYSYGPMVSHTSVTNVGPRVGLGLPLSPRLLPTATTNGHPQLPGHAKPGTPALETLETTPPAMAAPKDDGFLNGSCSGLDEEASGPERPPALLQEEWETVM
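HEK-293-derived GP2 cells expressing PTHR1 and a GloSensor cAMP reporter, 3,000/well, plated overnight, given luciferin plus IBMX (each 0.5 mM as added) for 1 h at 37 °C, then compound for 1 h at 37 °C. Luminescence was read after 15 min at room temperature.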
12-LOX inh = blocks human arachidonate 12S-lipoxygenase. AID 1671190. P18054. Potency, µM (doses to about 108 µM), for inactives: at the top dose activity change, negative = inhibition, actives largely listed as inhibitors. 580,000 compounds, 1.1% hits. purified 12hLO, xylenol orange hydroperoxide absorbance; also: % is scaled to controls: 0 for no effect and ±100 for the full control effect
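Hydroperoxide product was detected by ferrous iron/xylenol orange as the 573 to 405 nm absorbance ratio. Arachidonic acid at 40 uM (final) was turned over for 30 min at room temperature by 150 nM human 12hLO, pH 7.0 Hepes buffer, after 15 min compound preincubation.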
GLS inhibitor = inhibitors of human glutaminase (GLS); O94925; GLS enzymatic activity, qHTS titration; Potency, µM (top dose mostly 45.5 µM), for inactives: at the top dose activity change, negative = inhibition, most hits filed as inhibitors; 410,000 compounds, 0.21% hits; AID 624170; also: % is scaled to controls: 0 for no effect and ±100 for the full control effect
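Enzyme dispensed in phosphate buffer (45 mM, pH 8.2, 0.02% Tween-20), compounds pinned in, then 1 mM L-glutamine solution and the glutamate oxidase–HRP–Amplex Red mix added; fluorescence read immediately and again after 30 min at room temperature.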
GLP1R inv ag = inverse agonists of human GLP-1 receptor. 410,000 compounds, 1.6% hits. HEK293 GLP-1R CRE-luciferase, luminescence, 24 h; GLP-1R form is constitutively active. Potency, µM (top dose mostly 38.3 µM), for the others: at the highest dose activity change, negative = inhibition, most hits filed as inhibitors. P43220; also: % is scaled to controls: 0 for no effect and ±100 for the full control effect; nearly all actives have a fitted effect of over 55% in size
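Inverse agonism was detected as reduced cAMP-driven luciferase luminescence after 24 h compound treatment. The cells were HEK293 clones expressing constitutively active human GLP-1R with the reporter. Reporter-only and GPR119 cell lines served as counterscreen controls.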
GLP-1R agonist = activates the human GLP-1 receptor | HEK293 GLP-1R CRE-luciferase, luminescence, 4-6 h; cells express a hypersensitive GLP-1R form | Potency, µM (titrated, usually from 45.6 µM), for the others: top-dose activation, hits mostly activators | P43220 | 380,000 compounds, 0.007% hits; also: % of control where 0% means no effect
Numbers without * were called inactive; ! = not active in a repeat; [ ] = another dose, or the depositor's remark. Compounds with a hit are over-represented: about 2.3% of the library has one in this group of screens. Calls follow the shape of the dose curve; as a rule, active = well fitted curve in the direction sought with a large enough effect; inconclusive = small, poorly fitted or top-dose-only effect, or another doubt; inactive = no such curve, though single readings can be large; an effect the other way counts as inactive or inconclusive. Potency is read from the fitted curve at half-maximal effect.

CCOC(=O)c1ccc(NC(=O)C2(S(=O)(=O)c3ccc(Cl)cc3)CC2)cc1 was read as Glioma ERSR ind -1.4%, PTHR1 agonist inactive, 12-LOX inh inconclusive, GLS inhibitor 1.1% and GLP1R inv ag inconclusive.
Screening Cc1ccc(C(=O)NC(=S)NCC2CCCO2)cc1Br (configuration not stated) returned Glioma ERSR ind 0.7%, PTHR1 agonist -16.8%, 12-LOX inh 28.2µM*, GLS inhibitor -6.8%, GLP1R inv ag -72.1% and GLP-1R agonist -3.9%.
For CCN(CC)S(=O)(=O)c1ccc(=O)n(Cc2noc(CC(C)C)n2)c1 the results were 12-LOX inh 6.5%.
For N#C/C(=N\Nc1ccc(S(=O)(=O)N2CCCCC2)cc1)C(N)=S the results were Glioma ERSR ind -1.6%, PTHR1 agonist -19.5%, 12-LOX inh 50.1µM*, GLS inhibitor 2.4%, GLP1R inv ag inconclusive and GLP-1R agonist -0.1%.
Screening COC(=O)c1ccc(NC(=O)CN2CCN(S(=O)(=O)c3ccc(Br)cc3)CC2)cc1 returned Glioma ERSR ind -3.6%, PTHR1 agonist -12.2%, 12-LOX inh -7.7%, GLS inhibitor -0.2%, GLP1R inv ag 3.55µM*! and GLP-1R agonist -1.0%.
`Clc1cc(Cl)cc(OCc2cc(-c3ccco3)on2)c1` gave 12-LOX inh 6.2%.
`COCCCNc1oc(-c2ccccc2C)nc1C#N` gave 12-LOX inh -12.6%.
O=C(COC(=O)c1cc(-c2ccco2)nc2ccccc12)NCc1ccccc1 was read as Glioma ERSR ind -7.7%, PTHR1 agonist -27.9%[57.5 µM], 12-LOX inh 10µM*, GLS inhibitor -9.0%, GLP1R inv ag 0.6% and GLP-1R agonist 1.9%.
COc1ccc(-c2ccc3c(c2)C2CC3CCN2C(=O)C2CCCCC2)cc1 (configuration not stated) was read as Glioma ERSR ind -1.6%, PTHR1 agonist -5.6%, 12-LOX inh -7.4%, GLS inhibitor 2.4%, GLP1R inv ag inconclusive and GLP-1R agonist -1.7%.
Screening CCOC(=O)C(C)Oc1ccc2c(=O)c(Oc3ccc(OCC)cc3)c(C)oc2c1 (configuration not stated) returned 12-LOX inh 7.4%.
Screening CCOC(=O)C1CCCN(C(=O)c2cc(-c3ccc(F)cc3)nc3ccccc23)C1 (configuration not stated) returned Glioma ERSR ind -0.4%, PTHR1 agonist inactive, 12-LOX inh 0.8%, GLS inhibitor 3.7%, GLP1R inv ag 7.94µM* and GLP-1R agonist 22.5%.
Screening COc1cc2ccccc2cc1C(=O)N(CCN(C)C)c1nc2ccc(C)cc2s1 returned Glioma ERSR ind -1.1%, PTHR1 agonist -0.2%, 12-LOX inh inconclusive, GLS inhibitor -10.0%, GLP1R inv ag 3.98µM* and GLP-1R agonist 5.6%.
Screening Cc1ccc(S(=O)(=O)/N=C2/NC(=O)/C(=C/c3cc([N+](=O)[O-])ccc3O)S2)cc1 returned Glioma ERSR ind 0.0%, PTHR1 agonist inconclusive, 12-LOX inh 10µM*, GLS inhibitor 17.1%, GLP1R inv ag 2.4% and GLP-1R agonist -1.3%.
Screening CC(NC(=O)c1ccsc1)C1CCCO1 (configuration not stated) returned 12-LOX inh -18.1%.
For Clc1ccccc1C(c1nnnn1Cc1ccco1)N1CCN(Cc2ccco2)CC1 (configuration not stated) the results were Glioma ERSR ind -6.7%, PTHR1 agonist inactive, 12-LOX inh 44.7µM*, GLS inhibitor 2.2%, GLP1R inv ag inconclusive and GLP-1R agonist -1.9%.
For CN(C)CCNC(=O)Nc1ccc(Cl)c(Cl)c1 the results were Glioma ERSR ind 4.7%, PTHR1 agonist inactive, 12-LOX inh 0.8%, GLS inhibitor 2.0%, GLP1R inv ag 11.2µM* and GLP-1R agonist -13.9%.
`CCC(C)(C)C1CCc2c(sc(NC(=O)/C=C/c3ccccc3)c2C#N)C1` (configuration not stated) gave 12-LOX inh 28.0%.

Assay outcomes: PubChem, National Center for Advancing Translational Sciences (NCATS)
